Source: PubChem BioAssay (Tox21)
“And” between values parts separate entries of the source, which are not always exact repeats. Equal values may be shown once. Results filed as inconclusive are left out. A call without a number means that no potency is given here. The source holds several records for some structures; these can differ, active in one and inactive in another. The source made the active and inactive calls. Unless noted, calls come from the whole dose curve; as a rule, active = well fitted curve in the direction sought with a large enough effect in the repeat runs; inconclusive = weak or mixed curves; inactive = no such curve, though single readings can be large; an effect the other way counts as inactive or inconclusive.

What was measured:
[1] = qHTS assay for small molecules that induce genotoxicity in human embryonic kidney cells expressing luciferase-tagged ATAD5 (AID 651632); details: HEK293T ATAD5-luciferase induction, 16 h; series mostly up to 83.3 µM; note: nearly all actives have a fitted effect of over 15% in size; note: potency is the fitted concentration of half-maximal effect
How it was run: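 Test compounds were delivered by pin tool onto HEK293T reporter cells (2,000/well) expressing ATAD5 fused to luciferase. After 16 hr at 37C, 5% CO2, Amplite was added for 30 min at room temperature and luminescence was measured.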

[2] = qHTS assay for small molecule agonists of the p53 signaling pathway - cell viability (AID 651633; calls by dose curve; note: nearly all actives have a fitted effect of over 30% in size; note: potency is the fitted concentration of half-maximal effect); details: p53RE-bla HCT-116 viability, ATP luminescence, 16 h; series mostly up to 83.3 µM
How it was run: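 p53RE-bla cells were treated with compound for 16 hours at 37 C. Cytotoxicity was then measured as CellTiter-Glo luminescence after 30 min at room temperature.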

[3] = qHTS assay for small molecules that induce genotoxicity in human embryonic kidney cells expressing luciferase-tagged ATAD5 - cell viability (AID 651634; calls by dose curve; note: nearly all actives have a fitted effect of over 25% in size; note: potency is the fitted concentration of half-maximal effect); details: HEK293T ATAD5-luc cells viability, CellTiter-Fluor, 15.5 h; series mostly up to 83.3 µM
How it was run: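 Quantitative high-throughput format. HEK293T cells expressing ATAD5 fused to luciferase were plated at 2,000 cells/well and treated 15.5 hr with compound versus DMSO. Viability was determined by fluorescent live-cell protease substrate, 30 min at 37C.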

[4] = qHTS assay for small molecule disruptors of the mitochondrial membrane potential - cell viability (AID 720634; calls by dose curve; note: nearly all actives have a fitted effect of over 20% in size; note: potency is the fitted concentration of half-maximal effect); details: HepG2 viability, ATP luminescence (CellTiter-Glo), 1 h; series mostly up to 83.2 µM
How it was run: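 Same-well counter-screen: following the MMP dye addition, CellTiter-Glo was added to 1 hr compound-treated HepG2 cells and luminescence read after 30 min at room temperature.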

[5] = qHTS assay for small molecule disruptors of the mitochondrial membrane potential (AID 720635); details: HepG2 mitochondrial membrane potential, Mito-MPS dye ratio; series mostly up to 83.2 µM; note: potency is the fitted concentration of half-maximal effect
How it was run: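 HepG2 cells exposed to compound 1 hr at 37C, then Mito-MPS dye 30 min. Ratio read of aggregate (540/590 nm) versus monomer (490/535 nm) fluorescence.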

[6] = qHTS assay to test for compound auto fluorescence at 590 nm (red) in HepG2 cells (AID 720674); details: HepG2 autofluorescence, red 540/590 nm, 1 h; series mostly up to 91.3 µM
How it was run: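 HepG2 cells, 2,000 per well in MEM with 10% FBS, attached overnight at 37 C, then got 23 nL compound or DMSO. After 1 hr at 37 C, 5% CO2, red fluorescence was read at 540/590 nm against Rose Bengal sodium as reference.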

[7] = qHTS assay to test for compound auto fluorescence at 535 nm (green) in HepG2 cells (AID 720675); details: green autofluorescence 485/535 nm, 1 h; series mostly up to 91.3 µM
[8] = qHTS assay to test for compound auto fluorescence at 460 nm (blue) in HEK293 cells (AID 720678); details: blue autofluorescence 405/460 nm; series mostly up to 91.3 µM
How it was run: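 Intrinsic compound fluorescence is recorded in live HEK293 cultures after overnight incubation at 37C, 5% CO2, using excitation 405 nm and emission 460 nm. Values are referenced to triamterene.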

[9] = qHTS assay to test for compound auto fluorescence at 590 nm (red) in HEK293 cells (AID 720679); details: red autofluorescence 540/590 nm; series mostly up to 91.3 µM
How it was run: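 Red autofluorescence, HEK293 cells: 2,000 cells/well; attach 4-5 hr 37C; add 23 nL cpd or DMSO; incubate o/n 37C 5% CO2; read Ex540/Em590; Rose Bengal sodium reference.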

[10] = qHTS assay to test for compound auto fluorescence at 535 nm (green) in HEK293 cells (AID 720680); details: green autofluorescence 485/535 nm; series mostly up to 91.3 µM
[11] = qHTS assay to test for compound auto fluorescence at 460 nm (blue) in HEK293 cell free culture (AID 720681); details: cell-free medium, autofluorescence 405/460 nm (blue); series mostly up to 91.3 µM
How it was run: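 Compounds were added to cell-free DMEM with 10% FBS and fluorescence read directly. The blue channel used 405 nm excitation and 460 nm emission, with triamterene as the reference fluorophore.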

[12] = qHTS assay to test for compound auto fluorescence at 535 nm (green) in HEK293 cell free culture (AID 720682); details: cell-free medium, green autofluorescence 485/535 nm, stronger effect = higher value; series mostly up to 91.3 µM
How it was run: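 Intrinsic compound fluorescence is measured in culture medium containing 10% FBS, with excitation at 485 nm and detection at 535 nm, referenced to fluorescein.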

[13] = qHTS assay to test for compound auto fluorescence at 590 nm (red) in HEK293 cell free culture (AID 720683); details: cell-free medium autofluorescence, Ex540/Em590 red; series mostly up to 91.3 µM
How it was run: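 Cell-free wells of DMEM with 10% FBS received compound, and intrinsic fluorescence was read at excitation/emission 540/590 nm. Values expressed as equivalence to Rose Bengal sodium.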

[14] = qHTS assay to test for compound auto fluorescence at 590 nm (red) in HepG2 cell free culture (AID 720684); details: cell-free medium autofluorescence, red 540/590 nm; series mostly up to 91.3 µM
How it was run: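 Rose Bengal sodium served as the reference for red signal. Test compounds were dispensed into serum-containing MEM (10% FBS) without cells, and plates were read at 540/590 nm.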

[15] = qHTS assay to test for compound auto fluorescence at 460 nm (blue) in HepG2 cell free culture (AID 720685); details: Cell-free culture medium, blue autofluorescence 405/460 nm; series mostly up to 91.3 µM
How it was run: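 Cell-free plates of MEM plus 10% FBS received 23 nL compound or DMSO vehicle; blue-channel (405/460 nm) intensity scored against triamterene as reference fluorophore.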

[16] = qHTS assay to test for compound auto fluorescence at 535 nm (green) in HepG2 cell free culture (AID 720686); details: Cell-free medium, green autofluorescence 485/535 nm; series mostly up to 91.3 µM
[17] = qHTS assay to test for compound auto fluorescence at 460 nm (blue) in HepG2 cells (AID 720687); details: autofluorescence 405/460 nm, 1 h; series mostly up to 91.3 µM
How it was run: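 HepG2 cells in MEM with 10% FBS, attached overnight at 37 C, were exposed to compound or DMSO for 1 hr at 37 C, 5% CO2. Blue fluorescence was read at 405/460 nm, with triamterene as reference fluorophore.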

[18] = qHTS assay for small molecule agonists of the p53 signaling pathway (AID 651631; calls by dose curve; note: nearly all actives have a fitted effect of over 15% in size); details: HCT-116 p53RE-bla reporter, beta-lactamase FRET ratio, 16 h; series mostly up to 73.3 µM
How it was run: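 Fluorescence intensity from cleaved LiveBLAzer B/G substrate (2 h, room temperature) served as the signal. Beforehand, HCT-116 reporter cells bearing p53 response elements were treated 16 h at 37 °C with DMSO-dissolved compounds.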

[19] = molecular target: Glucocorticoid receptor (Homo sapiens) (UniProt P04150); assay: qHTS assay to identify small molecule agonists of the glucocorticoid receptor (GR) signaling pathway (AID 720691; active = well fitted activation curve with a large enough effect in the signal ratio in the repeat runs, not every such curve was filed as active; the % refers to the signal ratio); details: GR-bla HeLa, beta-lactamase reporter ratio, 18 h; series mostly up to 62.4 µM
Glucocorticoid receptor (Homo sapiens), sequence (P04150 whole entry, looked up): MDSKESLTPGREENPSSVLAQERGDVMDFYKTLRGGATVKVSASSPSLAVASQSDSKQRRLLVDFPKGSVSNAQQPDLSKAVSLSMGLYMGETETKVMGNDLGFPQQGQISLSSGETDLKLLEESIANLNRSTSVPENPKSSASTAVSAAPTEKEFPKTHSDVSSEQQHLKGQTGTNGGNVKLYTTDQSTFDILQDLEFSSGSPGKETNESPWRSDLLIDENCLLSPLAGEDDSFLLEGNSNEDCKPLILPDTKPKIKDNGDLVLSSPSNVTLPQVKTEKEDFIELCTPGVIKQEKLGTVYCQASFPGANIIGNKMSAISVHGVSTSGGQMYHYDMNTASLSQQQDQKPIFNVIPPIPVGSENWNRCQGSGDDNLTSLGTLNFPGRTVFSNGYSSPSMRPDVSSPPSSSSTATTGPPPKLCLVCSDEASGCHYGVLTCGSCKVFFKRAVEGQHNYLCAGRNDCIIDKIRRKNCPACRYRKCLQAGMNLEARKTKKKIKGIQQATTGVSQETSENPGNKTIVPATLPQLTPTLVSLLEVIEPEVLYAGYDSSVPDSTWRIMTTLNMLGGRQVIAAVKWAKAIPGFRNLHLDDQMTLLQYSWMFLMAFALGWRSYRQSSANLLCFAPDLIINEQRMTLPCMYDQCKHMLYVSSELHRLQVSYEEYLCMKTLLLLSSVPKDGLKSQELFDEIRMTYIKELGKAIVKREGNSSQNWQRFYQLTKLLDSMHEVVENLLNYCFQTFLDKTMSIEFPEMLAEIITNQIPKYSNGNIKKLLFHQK
How it was run: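 A HeLa cervical cancer line expressing GR and a glucocorticoid response element-driven beta-lactamase gene is treated with compounds for 18 h; LiveBLAzer B/G FRET substrate is then applied and fluorescence read.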

[20] = molecular target: Glucocorticoid receptor (Homo sapiens) (UniProt P04150); assay: qHTS assay to identify small molecule antagonists of the glucocorticoid receptor (GR) signaling pathway (AID 720692; active = well fitted inhibition curve with a large enough effect in the signal ratio in the repeat runs, not every such curve was filed as active; the % refers to the signal ratio; note: potency is the fitted concentration of half-maximal effect); details: GR-bla HeLa, beta-lactamase FRET ratio, dexamethasone-stimulated, 18 h; series mostly up to 58.5 µM
How it was run: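 GRE-bla HeLa line, dex-stimulated (5 nM final). Compound exposure 18 h, 37 C. Beta-lactamase FRET read after 2 h RT substrate.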

Row | Compound | Potency [1] | Potency [2] | Potency [3] | Potency [4] | Potency [5] | outcome [6] | outcome [7] | Potency [8] | outcome [9] | outcome [10] | Potency [11] | outcome [12] | outcome [13] | outcome [14] | Potency [15] | outcome [16] | Potency [17] | Potency [18] | outcome [19] | Potency [20]
1 | Nc1ccc2ccccc2c1 | inactive | inactive | inactive | inactive | inactive | inactive | inactive | inactive | inactive | inactive | inactive | inactive | inactive | inactive | inactive | inactive | inactive | – | – | –
2 | Nc1ccc([N+](=O)[O-])cc1N | inactive | inactive | 54.4 µM (active) | inactive | 30.6 µM (active) | inactive | inactive | inactive | inactive | inactive | inactive | inactive | inactive | inactive | inactive | inactive | inactive | – | – | –
3 | COP(=S)(OC)Oc1ccc(S(=O)(=O)N(C)C)cc1 | inactive | inactive | inactive | inactive | – | inactive | inactive | inactive | inactive | inactive | inactive | – | inactive | inactive | inactive | inactive | – | inactive | inactive | inactive
4 | CCN(CC)C(=O)C(C)Oc1cccc2ccccc12 (stereo not given) | inactive | inactive | inactive | inactive | inactive | inactive | inactive | inactive | inactive | inactive | inactive | inactive | inactive | inactive | inactive | inactive | – | – | – | –
5 | Cc1ccc(N=CN(C)C=Nc2ccc(C)cc2C)c(C)c1 | inactive | inactive and 54.7 µM (active) | inactive | inactive | inactive | inactive | inactive | inactive | inactive | inactive | inactive | inactive | inactive | inactive | – | inactive | inactive | inactive | inactive | inactive
6 | CCOS(=O)(=O)OCC | inactive | inactive | inactive | inactive | inactive | inactive | inactive | inactive | inactive | inactive | inactive | inactive | inactive | inactive | – | inactive | – | inactive | inactive | inactive
7 | O=NN1CCOCC1 | inactive | inactive | inactive | inactive | inactive | inactive | inactive | inactive | inactive | inactive | inactive | inactive | inactive | inactive | – | inactive | inactive | inactive | inactive | inactive
8 | C=CC(=O)OCC(CC)(COC(=O)C=C)COC(=O)C=C | 7.04 µM (active) | 35.3 µM (active) | 15.8 µM (active) and 19.3 µM (active) | inactive | 62.8 µM (active) | inactive | inactive | inactive | inactive | inactive | inactive | inactive | inactive | inactive | inactive | inactive | inactive | – | – | –
9 | CCOP(=S)(OCC)SCSC(C)(C)C | inactive | inactive | inactive | inactive | – | inactive | inactive | inactive | inactive | inactive | inactive | inactive | inactive | inactive | – | inactive | inactive | – | – | –
10 | CC(C)(c1ccccc1)c1ccc(O)cc1 | inactive | – | inactive | 48.2 µM (active) and inactive | 3.04 µM (active) and 3.86 µM (active) | inactive | inactive | inactive | inactive | inactive | inactive | inactive | inactive | inactive | inactive | inactive | – | – | – | 48.6 µM (active) and 54.9 µM (active)
11 | Clc1ccccc1-c1nnc(-c2ccccc2Cl)nn1 | 30.4 µM (active) | – | inactive | – | – | inactive | inactive | inactive | inactive | inactive | inactive | – | inactive | inactive | – | inactive | inactive | – | – | –
12 | CC1CC(=O)O1 (stereo not given) | – | inactive | inactive | inactive | inactive | inactive | inactive | inactive | inactive | inactive | inactive | inactive | inactive | inactive | – | inactive | inactive | – | inactive | inactive
13 | CCOP(=S)(OCC)OP(=S)(OCC)OCC | – | inactive | inactive | inactive | – | inactive | inactive | inactive | inactive | inactive | inactive | – | inactive | inactive | inactive | inactive | inactive | – | inactive | inactive
14 | CC(C)=CC1C(C(=O)OCN2C(=O)C3=C(CCCC3)C2=O)C1(C)C (stereo not given) | inactive | inactive | inactive | – | 29.8 µM (active) and 54.5 µM (active) | inactive | inactive | inactive | inactive | inactive | inactive | inactive | inactive | inactive | inactive | inactive | – | – | inactive | –
15 | CS(=O)(=O)NC(=O)c1cc(Oc2ccc(C(F)(F)F)cc2Cl)ccc1[N+](=O)[O-] | inactive | inactive | inactive | – | – | inactive | inactive | inactive | inactive | inactive | inactive | – | inactive | inactive | – | inactive | – | – | – | –
16 | O=C1C(Cl)=C(Cl)C(=O)c2ccccc21 | inactive | 6.88 µM (active) and 21.7 µM (active) | inactive | 13.7 µM (active) and 15.4 µM (active) | 3.87 µM (active) and 4.86 µM (active) | inactive | inactive | – | inactive | inactive | inactive | inactive | inactive | inactive | inactive | inactive | inactive | – | – | –
